Screening results (PubChem BioAssay)
Sampled rows, rich in hits. Any-hit rate of the full collection: about 7.2%.
LASV entry inh – qHTS for Inhibitors of binding or entry into cells for Lassa Virus. Lassa virus pseudotype entry inhibition, cell reporter. Potency, µM (highest dose often 37.9 µM), for inactives: at the top dose activity change, negative = inhibition, most hits filed as inhibitors. 1.2% of 300,000 active; calls by dose curve; tested in HEK293 cells; further: nearly all actives have a fitted effect of over 50% in size
HCV inhibitor – qHTS Assay for Inhibitors of Hepatitis C Virus (HCV). Huh7.5.1 HCVcc-Cre infection, luciferase reporter, 44 h. Potency, µM (doses to about 41.8 µM), for inactives: at the top dose activity change, negative = inhibition, hits mostly inhibitors. 3.4% of 340,000 active. AID 651820, 2012
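1,000 cells/well; 4 h culture; + compound; + HCVcc-Cre (~0.5 moi); 44 h; luciferase substrate, RT 15 min; read 15 sec.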
Marburg entry inh – qHTS for inhibitors of binding or entry into cells for Marburg Virus; Marburg virus pseudotyped entry inhibition, cell reporter; Potency, µM (doses to about 37.8 µM), for inactives: top-dose activity change, negative = inhibition, actives largely listed as inhibitors; 1.8% of 300,000 active; AID 540276, 2011; calls by dose curve; tested in HEK293 cells
RE007 growth inh – qHTS Assay for Inhibitors of the HIV-1 protein Vpr; 0.21% of 360,000 active; AID 651644, 2012; S. pombe RE007 Vpr strain, BacTiter-Glo ATP luminescence, 24 h; Potency, µM (highest dose often 92.2 µM), without a hit: at the highest dose activity change, negative = less growth, actives largely listed as inhibitors; active means well fitted falling curve with a large enough effect; inconclusive means small, poorly fitted or top-dose-only effect; inactive means no such curve, though single readings can be large or run the other way; further: nearly all actives have a fitted effect of over 50% in size
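Fission yeast RE007 carrying one integrated HIV-1 vpr copy, seeded at OD 0.01 in PMG+AL medium with 23 nL pinned compound. Grown 24 h at 30 degrees; viability read by BacTiter-Glo luminescence after 5 min.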
Sm TGR inh – qHTS Assay for the Inhibitors of Schistosoma Mansoni Peroxiredoxins; purified TGR, DTNB reduction, TNB absorbance 405 nm; Schistosoma mansoni thioredoxin glutathione reductase (TGR), Q962Y6; 3% of 360,000 active; Potency, µM (top dose mostly 114 µM), inactives show at the top dose activity change, negative = inhibition, most hits filed as inhibitors; further: nearly all actives have a fitted effect of over 60% in size
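First, TGR (20 nM dispensed) and NADPH were mixed with compound. Second, a 15 min room-temperature incubation followed. Third, further NADPH and then DTNB were added to start the reaction. Finally, TNB absorbance was monitored kinetically.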
FMDV inh – High Throughput Screening for Foot and Mouth Disease Virus Antivirals. FMDV antiviral cell-based qHTS. Potency, µM (highest dose often 57.9 µM), for inactives: at the highest dose activity change, negative = inhibition, hits mostly inhibitors. 1.2% of 410,000 active. AID 1159524, 2015; calls by dose curve; tested in HEK293T cells; further: read-out not given here; nearly all actives have a fitted effect of over 45% in size
Active calls of the source: *; ? = inconclusive; nt = not tested or not shown; [ ] = another dose, or the depositor's remark. Unless noted, the call rests on the fitted dose curve; in most records, active means well fitted curve in the direction sought with a large enough effect; inconclusive means small, poorly fitted or top-dose-only effect, or another doubt; inactive means no such curve, though single readings can be large; an effect the other way counts as inactive or inconclusive. On the % scale 0 is the no-effect control and ±100 the full control effect; potency means the concentration at half of the fitted maximal effect.

SMILES | LASV entry inh | HCV inhibitor | Marburg entry inh | RE007 growth inh | Sm TGR inh | FMDV inh
Cc1cccc(NC(=O)CSc2nc(-c3ccccc3)cc(=O)[nH]2)c1C | 27%[46.1 µM] | nt | nt | nt | -1% | -7%
COc1cccc(CN2CCC(N(CCc3ccccc3)Cc3ccccc3)CC2)c1OC | ? | 11µM* | 7.9µM* | 4% | 0% | ?
FC(F)(F)c1ccc2c(c1)N(CCCN1CCN(CCCl)CC1)c1ccccc1S2 | ? | ? | 20µM* | 27% | -30% | 11µM*
COc1cccc(OCCCN2CCN(S(=O)(=O)c3ccc(NC(C)=O)cc3)CC2)c1 | 8.2µM* | 13µM* | 6.5µM* | -10% | 18% | 14µM*
COc1cccc(CN2CCN(Cc3cccc(Oc4ccccc4)c3)CC2)c1OC | 22%[46.1 µM] | ? | -17%[46.1 µM] | 5% | -3% | -21%
CN(C)/C=C/C(=O)c1ccc(N2CCN(c3ncc(C(F)(F)F)cc3Cl)CC2)cc1 | ? | ? | ? | ? | -28% | 25µM*
Cc1ccc2nc(/C(C#N)=C\c3ccc([N+](=O)[O-])o3)[nH]c2c1 | 3.3µM* | ? | 18µM* | ? | -34% | ?
CCOc1ccc(N(CC(=O)Nc2ccccc2OCC)S(=O)(=O)c2c(C)noc2C)cc1 | nt | 11µM* | nt | -13% | -7% | -28%
CCN(CC(=O)NCc1cccs1)S(=O)(=O)c1ccc(F)cc1 | 1% | -6% | 23% | -2% | 0% | -5%
COc1cc(COc2cc(N)c(Cl)cc2C(=O)CCC2CCN(CCNS(C)(=O)=O)CC2)cc(OC)c1 | nt | nt | nt | nt | nt | -4%
Cc1c(C(=O)N(C)C)sc2c1c(=O)n(-c1ccc(F)cc1)c(=O)n2Cc1cc(=O)n2ccccc2n1 | 8%[46.1 µM] | nt | nt | nt | -1% | ?
Cc1ccc(C2(c3ccccc3)NC(=O)N(CC(=O)N3CC(=O)Nc4ccccc43)C2=O)cc1C (configuration not stated) | nt | ? | nt | -17% | -8% | -29%
CC(C)C(=O)Nc1cccc(S(=O)(=O)c2cccc(NC(=O)C(C)C)c2)c1 | 0.63µM* | ? | ? | 15% | -22% | 0%
CN(C)c1ncc2nc(CCc3ccccc3)c(=O)n(Cc3cccs3)c2n1 | nt | nt | nt | nt | nt | 0%
COCCNC(=S)N1CCN(c2nc(-c3ccc(F)cc3)cs2)CC1 | nt | ? | nt | 1% | -3% | -10%
CSc1ccc(CN(C)C(=O)c2cc(=O)[nH]c3ccccc23)cc1 | -14% | 13% | 0%[46.1 µM] | 0% | 1% | 2.8µM*
O=C(Nc1ccc2oc(-c3cccnc3)nc2c1)c1ccc([N+](=O)[O-])o1 | ? | 2.5µM* | ? | -6% | nt | -27%
O=C(O)c1cccc(NC2=C(N3CCOCC3)C(=O)c3ccccc3C2=O)c1 | 12% | 1% | 11%[46.1 µM] | -16% | 45µM* | 15%
O=S(=O)(c1ccc2c(c1)OCCO2)N1CCN(S(=O)(=O)c2ccc3c(c2)OCCO3)CC1 | nt | nt | nt | nt | 0% | nt
CC12CCC(=O)N1C(C(=O)Nc1cc(C(F)(F)F)ccc1N1CCCCC1)CS2 (configuration not stated) | 6%[46.1 µM] | 3.5µM* | ? | -8% | 3% | -13%
